The results in this text go back to ChEMBL document CHEMBL4513216, “Probing the Open Global Health Chemical Diversity Library for Multistage-Active Starting Points for Next-Generation Antimalarials” (ACS Infect Dis, 2020).

The campaign covered roughly 65,000 compounds. About 2,100 (3.2%) showed an effect of 50% or more. The median lay at about -52%. This is one part of a sample in which strong results are shown more often than they occur.

This test concerns Plasmodium falciparum. As to the kind of experiment: Screen against P. falciparum Asexual Blood Stage (ABS), at 5uM. The format is functional, Dd2. The conditions noted are these: tested at 5 uM.
Turning to `O=C(CCc1ccccc1)NCC1CCN(Cc2cccs2)CC1`, the INHIBITION is -7.73%.

Consider `c1cnnc(N2CCCC2CNCc2cscn2)c1` (configuration not stated), for which the INHIBITION came out at 35.8%.

For `CN(Cc1cccnc1)C1COC2(CCN(Cc3nccs3)CC2)C1` (configuration not stated), the INHIBITION is -52.5%.

Regarding `CCC(CN1CCOCC1)n1cncc1-c1ccc2c(c1)CCCN2C` (configuration not stated), the INHIBITION is given as 31.4%.

Regarding `CC(=O)N1CCO[C@@H]2CN(Cc3ccccc3F)C[C@@H]2C1`, the INHIBITION turned out to be -77.7%.

Take `CC1CCC(NC(=O)c2nn(C)cc2Br)CC1` (configuration not stated): the INHIBITION is recorded as -46.7%.

As for `CNC(=O)c1nc(CN2CCOC(Cc3ccc(F)cc3)C2)no1` (configuration not stated), the INHIBITION came to 51.7%.

For `Cc1cc(CCC(=O)NCc2ncc[nH]2)ccc1Br`, the INHIBITION is recorded as -116%.

In the case of `CNc1nc(N2CCN(C3CCCCC3)C(CCO)C2)nc2c1CCC2` (configuration not stated), the INHIBITION is recorded as -32.3%.

Turning to `Cc1nn(C)c2nc(N3CCNC(=O)C3Cc3ccccc3)sc12` (configuration not stated), the INHIBITION is recorded as -81.9%.

Take `CN(Cc1ccncc1)CC1CCCN(CCc2ccc(Cl)cc2)C1` (configuration not stated): the INHIBITION came to -23.8%.

`Cc1csc(N2CCN(C3CCc4ccccc4C3)CC2)n1` (configuration not stated): the INHIBITION is -22.1%.

As to `O=C1N(Cc2ccc(F)c(F)c2)CCCC12CCN(C1CCCC1)C2` (configuration not stated), the INHIBITION is 68.1%.

Take `C[C@@H]1CN(C2CCN(Cc3nn(C)c4cccc(Cl)c34)CC2)C[C@H](C)O1`: the INHIBITION is -9.68%.

In the case of `CC1CCCN(CCNC(=O)c2ccn(-c3ccc(F)cc3)n2)C1` (configuration not stated), the INHIBITION stood at 50.2%.

Turning to `CCN1CC(C(=O)NCCOc2ccc3c(c2)OCO3)CC1=O` (configuration not stated), the INHIBITION is recorded as -196%.

Turning to `CC(=O)N1CCCC(c2ccc(Cc3ccccc3)cn2)C1` (configuration not stated), the INHIBITION amounted to 60.4%.

As to `CCNC(=O)NC(=O)CN1CCC(c2cccc(F)c2)C1` (configuration not stated), the INHIBITION is -4.74%.

In the case of `O=C(Cc1ccon1)N1CCN(c2ccc(F)cc2Cl)CC1`, the INHIBITION is -28.3%.

In the case of `CCCc1cnc(C)nc1N1CCC(Cn2cc(CO)nn2)CC1`, the INHIBITION is listed as -65.7%.

Take `c1cn(-c2ccc(N3CCC(NC4CC4)CC3)cc2)cn1`: the INHIBITION was determined as 18.4%.

As to `CCC[C@@H]1CN(C(=O)c2ccccc2-c2ncc[nH]2)C[C@H]1N(C)C`, the INHIBITION was -80.9%.

`CCc1nnc2n1CCN(CC(=O)N1CCc3ccccc3C1)C2`: the INHIBITION was -13.9%.

On to `CN1CCCCC1c1ncc2c(n1)CCN(Cc1ccc(Cl)c(F)c1)C2` (configuration not stated), for which the INHIBITION stood at 65.6%.

As to `COc1cccc(-c2cc(NCCN(C)C)nc3[nH]ccc23)n1`, the INHIBITION is recorded as 53.1%.

As to `CCn1cc(NC(=O)CCc2ccc3c(c2)OCCCO3)cn1`, the INHIBITION is given as -127%.

Regarding `CCN1CCN(CC(C)(O)c2cccc(C(F)(F)F)c2)CC1` (configuration not stated), the INHIBITION is on record as 61.4%.

Regarding `Fc1ccc(CN2C[C@@H]3OCCN(CC4CCCO4)[C@@H]3C2)cc1` (some centres not stated), the INHIBITION was determined as -2.84%.

Regarding `O=C(CN1C=Nc2ccccc2S1(=O)=O)NCCCc1ccccc1`, the INHIBITION was found to be -115%.

Regarding `Cc1cc2nc(C(C)C)cc(NC(C)c3nncn3C3CCCC3)n2n1` (configuration not stated), the INHIBITION amounted to -49.8%.

Take `Cc1cc(C2CCCN(CC(=O)N3CCc4ccccc43)C2)n[nH]1` (configuration not stated): the INHIBITION is recorded as -81.5%.

Turning to `COc1cc(CNc2cc(-c3nncn3C)ccn2)cc(OC)c1OC`, the INHIBITION is given as -52.4%.

For `O=C(c1cccnc1)N1CCCC1c1cc[nH]n1` (configuration not stated), the INHIBITION is reported as -66.5%.

In the case of `Cc1csc2c(N3CCC(NCCCC4CCOC4)CC3)ncnc12` (configuration not stated), the INHIBITION is given as -85.3%.

Regarding `Cc1nc(CN2CCCC(CCc3ccc(F)cc3F)C2)c[nH]1` (configuration not stated), the INHIBITION came out at 57.6%.

As for `O=C(C(CNCc1cccnc1)c1ccccc1)N1CCOCC1` (configuration not stated), the INHIBITION was -52.2%.

`CCCNCc1cc2c(C)cc(C)cc2n2c(=O)n(C)nc12`: the INHIBITION stood at -36.8%.

As to `c1cncc(OCc2n[nH]c3c2CN(Cc2cccs2)C3)c1`, the INHIBITION was -109%.

On to `c1cc(CNCc2ccc(-n3cncn3)nc2)cc(OC2CCCC2)c1`, for which the INHIBITION is on record as -6.1%.

In the case of `Cc1ccc2c(c1)C(NCc1nnc3n1CCCCC3)CCCO2` (configuration not stated), the INHIBITION is -74.6%.

As for `COCCCNc1ncc(-c2cccc(F)c2)c(-c2nccn2C)n1`, the INHIBITION is given as -138%.

As for `Cc1cc(F)cc(S(=O)(=O)NCCCN2CCC(O)CC2)c1`, the INHIBITION is on record as -34.8%.

Regarding `CNC(=O)CN1CCCC12CCN(C(=O)c1ccoc1)CC2`, the INHIBITION stood at 53.1%.

For `Cc1nn(C)c(N(C)C)c1CNCC(O)COc1cccc(F)c1` (configuration not stated), the INHIBITION stood at -0.711%.

`Cc1nc(NC2(CN3CCCCC3)CCCCC2)c2cnn(C)c2n1`: the INHIBITION is given as 56%.

For the molecule `Cc1ccc(NC2CCN(C(=O)c3c(C)noc3C)CC2)nn1`, the INHIBITION was -103%.

In the case of `O=C(CCn1cccn1)NCC(c1cccs1)N1CCOCC1` (configuration not stated), the INHIBITION is given as -64.1%.

Turning to `CCOC(=O)N1CC(=O)N(Cc2ccc(OC)cc2)CC(O)C1` (configuration not stated), the INHIBITION is -109%.

As to `CC(=O)NCC(=O)N1CCn2cc(CN3CCCCC3)nc2C1`, the INHIBITION is reported as -144%.

In the case of `COC1(CNC(=O)NCCOc2ccccc2)CCSC1` (configuration not stated), the INHIBITION is on record as -45.4%.

On to `CC1(C(=O)NCCc2ccc(F)cc2)CCOCC1`, for which the INHIBITION was -16.2%.

Take `O=S(=O)(NCc1ccccc1)N1CCCN(c2ccncc2)CC1`: the INHIBITION is listed as -0.943%.
